Measurements from ChEMBL document CHEMBL4513216, “Probing the Open Global Health Chemical Diversity Library for Multistage-Active Starting Points for Next-Generation Antimalarials” (ACS Infect Dis, 2020).
Screen size: about 69,000 compounds; about 8,600 (12%) showed an effect of 50% or more. The list comes from a sample in which strong results are over-represented; it also holds similar structures and randomly drawn compounds.

tested on: Plasmodium berghei; experiment: Screen against P. berghei liver stage (PbLuc), transformed with Luciferase, at 10uM; type: functional, HepG2; details: tested at 10 uM

Going from COc1ccccc1-n1nc(-c2ccco2)n(CC(N)=O)c1=O to COC(=O)c1ccoc1CN(C)Cc1ccccc1, the INHIBITION rises from 30.9% to 37.1%.

First: O=C1COC2(COCCN(Cc3ccsc3)C2)CN1c1ccc(F)cc1 (stereo not drawn)
Second: c1cc(C2CCN(Cc3ccc4c(c3)OCO4)CC2)ccn1
The INHIBITION of the first is lower: 13.1% for the first, 19.4% for the second.

Going from O=C1CCC(c2ccc(Cl)cc2)=NN1CN1CCCCCC1 to Cc1ccc(N2CCCC(NCc3nnc4n3CCCC4)C2=O)cc1 (stereo not drawn), the INHIBITION falls from -52.7% to -76.95%.

First: CC(C)C(=O)N1CC[C@@H]2[C@H](CC1)N(Cc1cccnc1)CCS2(=O)=O
Second: CC(C)CN1CC[C@@H]2[C@@H]1CCN2S(=O)(=O)c1cccs1
The INHIBITION of the first is lower: -20.1% for the first, 1.34% for the second.

First: CN(C)C(=O)N[C@H]1CN(Cc2ccc3c(c2)OCO3)[C@@H]2CCCO[C@H]12
Second: O=C(NC1CCC1)c1cccc(S(=O)(=O)NCc2nc(C3CC3)no2)c1
The INHIBITION of the first is higher: 27.2% for the first, -9.2% for the second.

First: CCOCCC(=O)N1CCCC(CO)(CC2CC2)C1 (stereo not drawn)
Second: NC(=O)CC1CCCN(C(=O)NCC2(c3cccs3)CCCC2)C1 (stereo not drawn)
The INHIBITION of the first is higher: 33% for the first, -9.51% for the second.

Going from O=C(O)c1nnn(-c2cccc(C(F)(F)F)c2)c1C1CC1 to O=C(CCO)N1C[C@H]2CN(c3ccccc3)C(=O)[C@H]2C1, the INHIBITION falls from 12.9% to -73.8%.

First: CCOc1cc(CN(C)CCOC)ccc1OC(F)F
Second: CCOc1cc(CN(C)CCC(=O)OC)ccc1OC(F)F
The INHIBITION of the first is lower: 43.5% for the first, 54.5% for the second.

Compared with CCOc1cc(CNC(=O)NC2CC=CC2)ccc1OC(F)F, Cc1nnc(NC(=O)NCc2ccc(F)cc2)s1 is lower in INHIBITION: 23.9% for the first, -162% for the second.

First: CCN1CC2(CCN(C(=O)c3nc4cc(C)ccn4c3F)CC2)CC1=O
Second: CCS(=O)(=O)N1CCC2(CC1)CCn1c(-c3cnn(C)c3)cnc12
The INHIBITION of the first is higher: 7.65% for the first, -65.4% for the second.

Going from CCn1ccc(NS(=O)(=O)c2cccc(CSC)c2)n1 to Cc1nn(C)c(N(C)C)c1CNCc1cccc(Cl)c1, the INHIBITION rises from -3.83% to 68.1%.

First: CC(C)CS(=O)(=O)N1CCC2(CC1)CCn1c(-c3cnn(C)c3)cnc12
Second: CCCS(=O)(=O)N1CCC2(CC1)CCn1c(-c3cnn(C)c3)cnc12
The INHIBITION of the first is lower: 5.41% for the first, 85.4% for the second.

Going from Cn1cc(N2CCC3(CCN(S(=O)(=O)C4CC4)C3)C2=O)cn1 (stereo not drawn) to Cn1cc(-c2cnc3n2CCC32CCN(S(=O)(=O)C3CC3)CC2)cn1, the INHIBITION rises from 15.1% to 63.1%.

Compared with Cn1cc(-c2cnc3n2CCC32CCN(S(C)(=O)=O)CC2)cn1, CS(=O)(=O)N1CCN(C(=O)C2CSCCC(=O)N2)CC1 (stereo not drawn) is higher in INHIBITION: -26.1% for the first, 60% for the second.

First: Cc1c(-c2cc(-c3cnn(C)c3C)n(CC(=O)NC3CC3)n2)cnn1C
Second: Cc1ccc(C)c(NC(=O)Cn2nc(C)c(C#N)c2N)c1
The INHIBITION of the first is higher: 45.4% for the first, 14.6% for the second.

First: Cc1nc(N2CCN(C(=O)C3CCCC3)CC2)c2c(n1)c(C)nn2C
Second: O=C1CCSCC(C(=O)N2CCCCC2)N1 (stereo not drawn)
The INHIBITION of the first is higher: 35.8% for the first, -18.3% for the second.

First: COCCn1c(=O)n(C)c(=O)c2ccc(C3CCC(CN)CC3)nc21 (stereo not drawn)
Second: COCCN1C(=O)CCC12CCC(NCc1ccc(OC)cc1)CC2 (stereo not drawn)
The INHIBITION of the first is higher: 36.1% for the first, 15.3% for the second.

First: O=C(NC1CCCC1)N1CCC2(CC1)CC(Oc1cccnc1)CO2 (stereo not drawn)
Second: O=C(NC[C@]12COC[C@H]1CN(Cc1cccnc1)C2)c1ccno1
The INHIBITION of the first is lower: 9.63% for the first, 29% for the second.

First: CC(C)N(C)CC(=O)N(C)Cc1nc(C(F)(F)F)cs1
Second: CC(C)CC(=O)N(C)Cc1nc(C(F)(F)F)cs1
The INHIBITION of the first is lower: 22.7% for the first, 62.9% for the second.

Compared with CCOCC(=O)N(C)Cc1nc(C(F)(F)F)cs1, Cc1nn(C)c(N(C)C)c1CNCC(O)COc1cccc(F)c1 (stereo not drawn) is higher in INHIBITION: 9.52% for the first, 83.2% for the second.

First: CNC(=O)[C@H]1C[C@@H]2CN(C(=O)c3occc3C)C[C@@H]2N1S(C)(=O)=O
Second: CC(C)CC(=O)N1CCCn2cnc(CNS(C)(=O)=O)c2C1
The INHIBITION of the first is higher: -0.371% for the first, -3.33% for the second.

First: O=C1CCSCC(C(=O)N2CCCC2)N1 (stereo not drawn)
Second: CC(C)NC(=O)[C@H]1C[C@@H]2[C@@H](C1)OCCN2Cc1nccs1
The INHIBITION of the first is higher: 38.5% for the first, 16.9% for the second.

Compared with O=C(c1ccc(S(=O)(=O)NCc2ccon2)cc1)N1CCNCC1, Nc1nccnc1C1CN(C(=O)c2ccnnc2)CCO1 (stereo not drawn) is lower in INHIBITION: 41.3% for the first, 26.8% for the second.

First: COc1cccc(CNCc2c(C)nn(C)c2N(C)C)c1
Second: COc1cccc(CNCc2c(C(C)C)nn(C)c2N(C)C)c1
The INHIBITION of the first is higher: 38.95% for the first, 12.22% for the second.

First: Cc1cccc(OCC(O)CNCc2c(C)nn(C)c2N(C)C)c1 (stereo not drawn)
Second: Cc1nn(C)c(N(C)C)c1CNCC(O)COc1ccc(F)cc1 (stereo not drawn)
The INHIBITION of the first is lower: -45.2% for the first, 0% for the second.

Going from COc1cc(CNCc2c(C)nn(C)c2N(C)C)ccc1C to COc1ccc2cc(CNCc3c(C)nn(C)c3N(C)C)ccc2c1, the INHIBITION rises from 30.8% to 53%.

Going from Cc1nn(C)c(N(C)C)c1CNCc1cccc(CN(C)C)c1 to COCc1cccc(CNCc2c(C)nn(C)c2N(C)C)c1, the INHIBITION rises from -72.2% to 44.3%.

Compared with Cc1nn(C)c(N(C)C)c1CNCc1cccc(Br)c1, COCc1cccc(CNCc2c(C(C)C)nn(C)c2N(C)C)c1 is higher in INHIBITION: -22.1% for the first, 50.8% for the second.

First: COc1ccc(OC)c(-c2cc(C(=O)NCC3(CO)CC3)n(C)n2)c1
Second: COc1ccc(C)cc1NC(=O)Cn1nc(C)c(C#N)c1N
The INHIBITION of the first is lower: 6.54% for the first, 16.8% for the second.

First: Cc1ccc(NCc2cc(C#N)ccc2F)cc1-n1nnnc1C
Second: CCc1nn(-c2cc(Oc3cc(C)ccc3C)ncn2)c(N)c1C#N
The INHIBITION of the first is lower: -3.83% for the first, 57.8% for the second.

First: CSC(C)(C)CNC(=O)NC1CCC1
Second: CCNc1cc2c(nn1)CCN(C(=O)C(C)c1c(C)noc1C)C2 (stereo not drawn)
The INHIBITION of the first is higher: 34.6% for the first, 31.9% for the second.

First: CC(c1cc(F)ccc1F)N(C)Cc1nc2c(cnn2C)c(=O)[nH]1 (stereo not drawn)
Second: CCOC(=O)c1cnn(-c2cc(Oc3cc(C)ccc3C)ncn2)c1N
The INHIBITION of the first is lower: 16.34% for the first, 18.6% for the second.

First: CCc1nn(-c2cc(Oc3cccc(C)c3)nc(C)n2)c(N)c1C#N
Second: CCc1nn(-c2cc(Oc3ccccc3)nc(C)n2)c(N)c1C#N
The INHIBITION of the first is lower: -7.81% for the first, 31.8% for the second.

Compared with CCc1nn(-c2cc(Oc3cc(C)ccc3C)nc(C)n2)c(N)c1C#N, Cc1ccc(C)c(Oc2cc(-n3nc(C)c(C#N)c3N)nc(C)n2)c1 is lower in INHIBITION: 64.9% for the first, 55.6% for the second.
